# Substitutions are numbered along the chain they refer to.
# Tests used:
# Experiment in all cases: PBM; 200 nM protein, PBS
# Conditions in all cases: dsDNA, one strand shown
# [1] = biological target: HOXB4 (Homo sapiens, UniProt P17483 148-234)
# [2] = biological target: T1, VENTX (Homo sapiens, UniProt O95231 78-163, R121Q)
# T1 sequence: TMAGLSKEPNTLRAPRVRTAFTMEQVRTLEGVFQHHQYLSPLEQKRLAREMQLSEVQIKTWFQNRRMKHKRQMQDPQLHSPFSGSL
# [3] = biological target: HOXA4 (Homo sapiens, UniProt Q00056 201-287, W262R)
# HOXA4 (Homo sapiens, UniProt Q00056 201-287, W262R), sequence (Q00056 201-287 W262R): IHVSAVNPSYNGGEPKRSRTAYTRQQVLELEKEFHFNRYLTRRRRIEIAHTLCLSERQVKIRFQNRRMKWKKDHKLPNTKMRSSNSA
# [4] = biological target: ALX4 (Homo sapiens, UniProt Q9H161 200-286)
# ALX4, sequence (Q9H161 200-286): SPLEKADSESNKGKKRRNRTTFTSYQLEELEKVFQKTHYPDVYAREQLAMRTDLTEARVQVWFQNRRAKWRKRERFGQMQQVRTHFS
# [5] = biological target: PRRX1 (Homo sapiens, UniProt P54821 80-166, F113S)
# PRRX1 (Homo sapiens, UniProt P54821 80-166, F113S), sequence (P54821 80-166 F113S): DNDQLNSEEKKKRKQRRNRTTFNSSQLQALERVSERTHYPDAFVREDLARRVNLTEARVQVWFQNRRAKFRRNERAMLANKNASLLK
# [6] = biological target: T2, VENTX (Homo sapiens, UniProt O95231 78-163, Y115F)
# T2 sequence: T1 sequence with Y38F, Q44R
# [7] = biological target: HOXB6 (Homo sapiens, UniProt P17509 132-218, K202E)
# HOXB6 (Homo sapiens, UniProt P17509 132-218, K202E), sequence (P17509 132-218 K202E): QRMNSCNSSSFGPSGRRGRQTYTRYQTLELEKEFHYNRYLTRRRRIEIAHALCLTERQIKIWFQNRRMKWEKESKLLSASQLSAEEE
# [8] = biological target: HOXA2 (Homo sapiens, UniProt O43364 129-215, R185T)
# HOXA2 (Homo sapiens, UniProt O43364 129-215, R185T), sequence (O43364 129-215 R185T): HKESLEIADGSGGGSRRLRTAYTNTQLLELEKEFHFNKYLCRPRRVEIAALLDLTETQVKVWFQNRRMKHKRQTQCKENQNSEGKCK
# [9] = biological target: HOXA4 (Homo sapiens, UniProt Q00056 201-287, R217L)
# HOXA4 (Homo sapiens, UniProt Q00056 201-287, R217L), sequence (Q00056 201-287 R217L): as the sequence (Q00056 201-287 W262R) above, with R17L, R62W counted along it
# [10] = biological target: HOXB4 (Homo sapiens, UniProt P17483 148-234, V174I)
# HOXB4 (Homo sapiens, UniProt P17483 148-234, V174I), sequence (P17483 148-234 V174I): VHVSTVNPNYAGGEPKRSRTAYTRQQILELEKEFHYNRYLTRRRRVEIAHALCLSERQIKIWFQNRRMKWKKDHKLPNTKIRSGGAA
# [11] = biological target: T3, PAX4 (Homo sapiens, UniProt O43316 9-242, R200Q)
# T3 sequence: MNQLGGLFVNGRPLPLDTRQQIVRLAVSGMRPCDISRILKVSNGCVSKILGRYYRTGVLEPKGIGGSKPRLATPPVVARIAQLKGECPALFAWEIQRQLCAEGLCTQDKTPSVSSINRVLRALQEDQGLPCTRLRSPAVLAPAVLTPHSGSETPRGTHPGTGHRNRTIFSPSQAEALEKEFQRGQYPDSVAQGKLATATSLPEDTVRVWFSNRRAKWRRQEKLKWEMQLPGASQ
# [12] = biological target: HOXA2 (Homo sapiens, UniProt O43364 129-215, R185K)
# HOXA2 (Homo sapiens, UniProt O43364 129-215, R185K), sequence (O43364 129-215 R185K): as the sequence (O43364 129-215 R185T) above, with T57K counted along it
# [13] = biological target: HOXA4 (Homo sapiens, UniProt Q00056 201-287)
# HOXA4 (Homo sapiens, UniProt Q00056 201-287), sequence (Q00056 201-287): as the sequence (Q00056 201-287 W262R) above, with R62W counted along it
# [14] = biological target: MSX2 (Homo sapiens, UniProt P35548 130-214)
# MSX2 (Homo sapiens, UniProt P35548 130-214), sequence (P35548 130-214): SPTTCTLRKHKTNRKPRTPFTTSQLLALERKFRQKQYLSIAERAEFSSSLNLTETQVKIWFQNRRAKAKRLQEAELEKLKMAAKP
# [15] = biological target: MSX2 (Homo sapiens, UniProt P35548 130-214, F161Y)
# MSX2 (Homo sapiens, UniProt P35548 130-214, F161Y), sequence (P35548 130-214 F161Y): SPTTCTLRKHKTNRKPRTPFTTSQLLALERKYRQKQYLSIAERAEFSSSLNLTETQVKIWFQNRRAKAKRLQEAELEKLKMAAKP
# [16] = biological target: VAX1 (Homo sapiens, UniProt Q5SQQ9 86-172, T142I)
# VAX1 (Homo sapiens, UniProt Q5SQQ9 86-172, T142I), sequence (Q5SQQ9 86-172 T142I): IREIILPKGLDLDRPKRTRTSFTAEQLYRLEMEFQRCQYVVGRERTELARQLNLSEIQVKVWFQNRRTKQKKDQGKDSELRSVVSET
# [17] = biological target: HOXA4 (Homo sapiens, UniProt Q00056 201-287, W262F)
# HOXA4 (Homo sapiens, UniProt Q00056 201-287, W262F), sequence (Q00056 201-287 W262F): as the sequence (Q00056 201-287 W262R) above, with R62F counted along it
# [18] = biological target: PRRX1 (Homo sapiens, UniProt P54821 80-166)
# PRRX1 (Homo sapiens, UniProt P54821 80-166), sequence (P54821 80-166): as the sequence (P54821 80-166 F113S) above, with S34F counted along it
# [19] = biological target: VAX1 (Homo sapiens, UniProt Q5SQQ9 86-172, K157R)
# VAX1 (Homo sapiens, UniProt Q5SQQ9 86-172, K157R), sequence (Q5SQQ9 86-172 K157R): as the sequence (Q5SQQ9 86-172 T142I) above, with I57T, K72R counted along it
# [20] = biological target: HOXB6 (Homo sapiens, UniProt P17509 132-218)
# HOXB6 (Homo sapiens, UniProt P17509 132-218), sequence (P17509 132-218): as the sequence (P17509 132-218 K202E) above, with E71K counted along it
# HOXB4 (Homo sapiens, UniProt P17483 148-234), sequence (P17483 148-234): as the sequence (P17483 148-234 V174I) above, with I27V counted along it
Sequence,binding signal [1],binding signal [2],binding signal [3],binding signal [4],binding signal [5],binding signal [6],binding signal [7],binding signal [8],binding signal [9],binding signal [10],binding signal [11],binding signal [12],binding signal [13],binding signal [14],binding signal [15],binding signal [16],binding signal [17],binding signal [18],binding signal [19],binding signal [20]
AATTAACA,"13 upbm affinity estimate (log intensity, higher = more binding, comparable within an allelic series)","11.9 upbm affinity estimate (log intensity, higher = more binding, comparable within an allelic series)","10.8 upbm affinity estimate (log intensity, higher = more binding, comparable within an allelic series)","13.9 upbm affinity estimate (log intensity, higher = more binding, comparable within an allelic series)","11.2 upbm affinity estimate (log intensity, higher = more binding, comparable within an allelic series)","11.7 upbm affinity estimate (log intensity, higher = more binding, comparable within an allelic series)","10 upbm affinity estimate (log intensity, higher = more binding, comparable within an allelic series)","12.6 upbm affinity estimate (log intensity, higher = more binding, comparable within an allelic series)","12.1 upbm affinity estimate (log intensity, higher = more binding, comparable within an allelic series)","13.8 upbm affinity estimate (log intensity, higher = more binding, comparable within an allelic series)","12.2 upbm affinity estimate (log intensity, higher = more binding, comparable within an allelic series)","13.1 upbm affinity estimate (log intensity, higher = more binding, comparable within an allelic series)","13.7 upbm affinity estimate (log intensity, higher = more binding, comparable within an allelic series)","13.6 upbm affinity estimate (log intensity, higher = more binding, comparable within an allelic series)","13.2 upbm affinity estimate (log intensity, higher = more binding, comparable within an allelic series)","12.6 upbm affinity estimate (log intensity, higher = more binding, comparable within an allelic series)","11.7 upbm affinity estimate (log intensity, higher = more binding, comparable within an allelic series)","13.3 upbm affinity estimate (log intensity, higher = more binding, comparable within an allelic series)","12.8 upbm affinity estimate (log intensity, higher = more binding, comparable within an allelic series)","11.7 upbm affinity estimate (log intensity, higher = more binding, comparable within an allelic series)"
AAATTAAT,"12.9 upbm affinity estimate (log intensity, higher = more binding, comparable within an allelic series)",–,"10.6 upbm affinity estimate (log intensity, higher = more binding, comparable within an allelic series)","14 upbm affinity estimate (log intensity, higher = more binding, comparable within an allelic series)","11.2 upbm affinity estimate (log intensity, higher = more binding, comparable within an allelic series)",–,"10.1 upbm affinity estimate (log intensity, higher = more binding, comparable within an allelic series)",–,"12.1 upbm affinity estimate (log intensity, higher = more binding, comparable within an allelic series)","13.6 upbm affinity estimate (log intensity, higher = more binding, comparable within an allelic series)","12.4 upbm affinity estimate (log intensity, higher = more binding, comparable within an allelic series)",–,"13.6 upbm affinity estimate (log intensity, higher = more binding, comparable within an allelic series)","13.4 upbm affinity estimate (log intensity, higher = more binding, comparable within an allelic series)","13.1 upbm affinity estimate (log intensity, higher = more binding, comparable within an allelic series)","12.5 upbm affinity estimate (log intensity, higher = more binding, comparable within an allelic series)","11.5 upbm affinity estimate (log intensity, higher = more binding, comparable within an allelic series)","13.3 upbm affinity estimate (log intensity, higher = more binding, comparable within an allelic series)","12.4 upbm affinity estimate (log intensity, higher = more binding, comparable within an allelic series)","11.8 upbm affinity estimate (log intensity, higher = more binding, comparable within an allelic series)"
ACAATTAA,"13 upbm affinity estimate (log intensity, higher = more binding, comparable within an allelic series)","11.7 upbm affinity estimate (log intensity, higher = more binding, comparable within an allelic series)","10.5 upbm affinity estimate (log intensity, higher = more binding, comparable within an allelic series)","13.7 upbm affinity estimate (log intensity, higher = more binding, comparable within an allelic series)","11.2 upbm affinity estimate (log intensity, higher = more binding, comparable within an allelic series)","11.5 upbm affinity estimate (log intensity, higher = more binding, comparable within an allelic series)","10.1 upbm affinity estimate (log intensity, higher = more binding, comparable within an allelic series)","12.6 upbm affinity estimate (log intensity, higher = more binding, comparable within an allelic series)","12 upbm affinity estimate (log intensity, higher = more binding, comparable within an allelic series)","13.7 upbm affinity estimate (log intensity, higher = more binding, comparable within an allelic series)","11.8 upbm affinity estimate (log intensity, higher = more binding, comparable within an allelic series)","13.1 upbm affinity estimate (log intensity, higher = more binding, comparable within an allelic series)","13.8 upbm affinity estimate (log intensity, higher = more binding, comparable within an allelic series)","13.7 upbm affinity estimate (log intensity, higher = more binding, comparable within an allelic series)","13.4 upbm affinity estimate (log intensity, higher = more binding, comparable within an allelic series)","12.5 upbm affinity estimate (log intensity, higher = more binding, comparable within an allelic series)","11.5 upbm affinity estimate (log intensity, higher = more binding, comparable within an allelic series)","13.3 upbm affinity estimate (log intensity, higher = more binding, comparable within an allelic series)","12.3 upbm affinity estimate (log intensity, higher = more binding, comparable within an allelic series)","11.9 upbm affinity estimate (log intensity, higher = more binding, comparable within an allelic series)"
GCAAGGGC,"7.23 upbm affinity estimate (log intensity, higher = more binding, comparable within an allelic series)",–,"9.8 upbm affinity estimate (log intensity, higher = more binding, comparable within an allelic series)",–,–,–,–,–,"9.73 upbm affinity estimate (log intensity, higher = more binding, comparable within an allelic series)","7.22 upbm affinity estimate (log intensity, higher = more binding, comparable within an allelic series)",–,–,"9.73 upbm affinity estimate (log intensity, higher = more binding, comparable within an allelic series)",–,–,–,"9.87 upbm affinity estimate (log intensity, higher = more binding, comparable within an allelic series)",–,–,–
CAATTATC,"13 upbm affinity estimate (log intensity, higher = more binding, comparable within an allelic series)","11.7 upbm affinity estimate (log intensity, higher = more binding, comparable within an allelic series)","10.5 upbm affinity estimate (log intensity, higher = more binding, comparable within an allelic series)","13.8 upbm affinity estimate (log intensity, higher = more binding, comparable within an allelic series)","11.3 upbm affinity estimate (log intensity, higher = more binding, comparable within an allelic series)",–,"9.98 upbm affinity estimate (log intensity, higher = more binding, comparable within an allelic series)","12.4 upbm affinity estimate (log intensity, higher = more binding, comparable within an allelic series)","11.9 upbm affinity estimate (log intensity, higher = more binding, comparable within an allelic series)","13.6 upbm affinity estimate (log intensity, higher = more binding, comparable within an allelic series)","11.8 upbm affinity estimate (log intensity, higher = more binding, comparable within an allelic series)","13 upbm affinity estimate (log intensity, higher = more binding, comparable within an allelic series)","13.6 upbm affinity estimate (log intensity, higher = more binding, comparable within an allelic series)","13.9 upbm affinity estimate (log intensity, higher = more binding, comparable within an allelic series)","13.7 upbm affinity estimate (log intensity, higher = more binding, comparable within an allelic series)",–,"11.2 upbm affinity estimate (log intensity, higher = more binding, comparable within an allelic series)","13.4 upbm affinity estimate (log intensity, higher = more binding, comparable within an allelic series)",–,"11.6 upbm affinity estimate (log intensity, higher = more binding, comparable within an allelic series)"
